The list is not random: actives were taken first. Their share in the collection is about 11%.
NPR1 antag – Natriuretic polypeptide receptor (hNpr1) antagonism - Primary qHTS | Atrial natriuretic peptide receptor 1 (Homo sapiens), P16066 | HEK293 hNpr1 GloSensor cGMP, ANP-stimulated luminescence | Potency, µM (titrated, usually from 46.3 µM), for the others: at the highest dose activity change, negative = inhibition, actives largely listed as inhibitors | 76,000 tested, 1.6% active | AID 1347048, 2019; calls by dose curve; further: nearly all actives have a fitted effect of over 60% in size
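Compound pre-incubated 30 min at room temperature on GloSensor-loaded HEK293 cells stably carrying hNpr1 and the pGS-40F cGMP biosensor. Stimulation uses hNppA at 0.1 nM final; luminescence is taken at baseline and 20 min post-agonist.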
NIH3T3 tox – Cytotoxic Profiling in NIH 3T3 Cell Line of Diverse Libraries Using Quantitative High-Throughput Screening | NIH 3T3 viability, CellTiter-Glo ATP luminescence, 48-72 h | Potency, µM (series often up to 96.7 µM), without a hit: top-dose activity change, negative = cytotoxicity, hits mostly inhibitors | 94,000 tested, 4.3% active | AID 1345082, 2018; further: nearly all actives have a fitted effect of over 55% in size
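Mouse fibroblast NIH 3T3 cells, 400 per well, received compound via pintool and were incubated for 48 or 72 hr prior to CellTiter-Glo ATP luminescence measurement.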
FLuc inh – Firefly luciferase inhibition profiling of diverse chemical library using quantitative high-throughput screening; Luciferin 4-monooxygenase (Photinus pyralis), P08659; AID 1347043, 2019; Potency, µM (doses to about 115 µM), usual class: inhibitors; 76,000 tested, 2.5% active; purified P. pyralis luciferase, luminescence, biochemical; further: nearly all actives have a fitted effect of over 65% in size
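Luminescence read by CCD imager after adding enzyme (10nM final) to wells holding compound, titrated in qHTS. Substrates 10uM each D-luciferin and ATP; buffer 50mM Tris acetate pH 7.5, 10mM Mg acetate, Tween-20, BSA.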
HEK cytotox – Cytotoxic Profiling in HEK 293 Cell Line of Diverse Libraries Using Quantitative High-Throughput Screening; HEK 293 viability, ATP luminescence (CellTiter-Glo), 48-72 h; Potency, µM (top dose mostly 115 µM), inactives show top-dose activity change, negative = cytotoxicity, actives largely listed as inhibitors; 94,000 tested, 6.6% active; AID 1345083, 2018; further: nearly all actives have a fitted effect of over 60% in size
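Viability of HEK 293 cells, plated at 250 cells/well, was judged by cellular ATP after compound treatment for 48 or 72 hr. Luminescence was imaged 10 min after CellTiter-Glo addition at room temperature.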
* = called active by the depositor; i = inactive; ? = inconclusive; . = not tested or not shown; [ ] = remark or other dose. Unless noted, the call rests on the fitted dose curve; in most records, active means well fitted curve in the direction sought with a large enough effect; inconclusive means small, poorly fitted or top-dose-only effect, or another doubt; inactive means no such curve, though single readings can be large; an effect the other way counts as inactive or inconclusive. On the % scale 0 is the no-effect control and ±100 the full control effect; potency means the concentration at half of the fitted maximal effect.

SMILES	NPR1 antag	NIH3T3 tox	FLuc inh	HEK cytotox
Cc1cc(C)c(CNC(=O)c2nc(-c3cccc(O)c3)cc3c2ccn3C)c(=O)[nH]1	-3.4%[70.6 µM]	25.1µM*	i	?
O=C(NCc1ccnc2[nH]ccc12)c1ccccc1Cl	5.2%[70.6 µM]	-9.4%[138 µM]	i	-14.0%[172 µM]
COCCOC1CN(C2CCN(Cc3ccc(F)cc3F)CC2)C12CCCCC2 (stereo not drawn)	.	-22.9%	.	?
O=C1NC2(CCN(Cc3ccc(C(F)(F)F)cc3)CC2)COc2ccccc21	-18.0%	-12.2%	i	?
COc1ccc(C(=O)N2C[C@@H](F)[C@@H](OCc3nc4ccc(F)cc4[nH]3)C2)cc1	-27.1%[70.6 µM]	-21.4%[138 µM]	39.8µM*	?
COc1ccccc1-c1cccc(CN2CCCC(C(=O)NCc3cccnc3)C2)c1 (stereo not drawn)	.	35.5µM*	.	?
CCc1cccc2c(C(CC(=O)N3CCCC3)c3ccc(Cl)c(Cl)c3)c[nH]c12 (stereo not drawn)	4.6%	?	i	39.8µM*
COC(=O)[C@@H]1Cc2c([nH]c3ccccc23)[C@H]2C[C@@H](NCCN(C)C)C[C@@H](c3cccc(Cl)c3)N21	-13.7%	4.47µM*	?	6.31µM*
COc1ccc(-c2nnc(C[C@@H]3C[C@@H](C(C)C)[C@H](CNCc4cccnc4)C=C3C)o2)cc1	-29.8%	?	i	?
O=C(NCc1ccccc1)N1CC(Oc2cccc(-c3nc(-c4ccccc4)no3)c2)C1	-19.5%	?	i	17.8µM*
COc1ccc(-n2nc(C)c([C@@H]3C=C[C@@H](NC(=O)NC4CCCCC4)C3)c2C)cc1	22.4µM*	?	?	?
COc1ccccc1NC(=O)Cn1c(=O)n(-c2cccc(C)c2)c(=O)c2c1cc(C)n2C	-5.5%	2.9%	i	?
COc1ccc(F)cc1-c1cccc(C(=O)NCCNC(=O)c2cccnc2)c1	.	35.5µM*	.	?
O=c1n(CCN2CCCC(N[S+](=O)([O-])c3cccs3)C2)nc2n1CCCC2 (stereo not drawn)	.	-22.3%	.	0.9%
CCc1nc(CC)n2ccn(Cc3ccc(OC)cc3)c(=O)c12	1.6%	?	i	?
COc1cc(-c2nc(CN3CCSCC3)c(C)o2)ccc1F	-0.1%	-19.1%	i	-13.9%
O=C(c1noc(-c2ccc(F)cc2)n1)N1CCN(c2ccccc2)CC1	-6.6%	-32.5%	39.8µM*	?
COc1ccc(CN2CCC3(C2)C(=O)N(c2ccccc2)c2ccccc23)cc1 (stereo not drawn)	.	?	.	50.1µM*
Cc1ccc(-c2c(C(=O)N3CCN(C)CC3)nc3sccn23)cc1	.	-19.3%	.	-22.5%
O=C(c1cnc2n1CCN(CCc1ccccc1)CC2)N1CCC(c2ccccc2)CC1	?	?	i	79.4µM*
COc1cccc(CN2CCC(Cc3ncc(C)n3CC3CC3)C2)c1OC (stereo not drawn)	-3.6%	?	i	44.7µM*
COc1ccccc1CNC(=O)CNC(=O)c1cccc(-c2ccc(C(F)(F)F)cc2)c1	.	?	.	35.5µM*
O=C(Nc1ccccc1)N1Cc2[nH]cnc2C[C@H]1c1nc(-c2ccc(Cl)cc2)no1	?	?	44.7µM*	100µM*
c1cc2nc(-c3ccsc3)[nH]c2cn1	-10.4%[70.6 µM]	?	?	?
COCCN1CCCN(C(=O)NCCc2ccccc2)c2ccccc21	-12.5%	?	i	-27.1%
Cc1noc(C)c1-c1cc2c(cc(-c3ccccc3)n2C)c(N2CCOCC2)n1	-0.3%[70.6 µM]	31.6µM*	i	56.2µM*
NCc1cccc(-c2ccc(O)cc2)c1	.	-20.6%[138 µM]	.	-16.0%[172 µM]

Screens deposited in PubChem BioAssay by National Center for Advancing Translational Sciences (NCATS).
